Assay outcomes: PubChem, National Center for Advancing Translational Sciences (NCATS)
Most compounds without a hit are left out; they make up all but 2.6% or so of the library.
TRPV1 agonist: agonists of human vanilloid receptor 1 (TRPV1) | Q8NER1 | TRPV1-expressing cells, Fluo-8 calcium influx, agonist mode | activation, % at 8.33 µM | hit rate 0.19% among 320,000; in the data active = activation above about 80%; inconclusive = between about 30% and that limit
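TRPV1-expressing cells were cultured overnight at 35.5C and loaded with Fluo-8 calcium dye for 40 to 90 min at room temperature. After a 10 s baseline, compound was added and calcium influx was read kinetically for 3 min (ex 480/em 520 nm).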
p53 reactivator: mutant p53 re-activation in reporter cells | Potency, µM (titrated, usually from 92.2 µM), hits mostly activators | AID 504706 | hit rate 0.063% among 320,000 | H1299 p53-A138V BP100-luciferase reporter, luminescence, 24 h; active = well fitted activation curve with a large enough effect; inconclusive = small, poorly fitted or top-dose-only effect; inactive = no such curve, though single readings can be large or run the other way; note: nearly all actives have a fitted effect of over 45% in size
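H1299 (p53-null), stable ts p53-A138V + BP100-Luc; 1000 cells/well, Opti-MEM/10% FBS; cpd 4 pt, 1:5; 24 h, 37 deg C, 5% CO2; detection reagent 10 min RT; luminescence.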
KCNH2 WT inh: blocks the wildtype human KCNH2 potassium channel; Q12809; U2OS, BacMam KCNH2, thallium flux FluxOr; hits give low values; activity change, % at 1.84 µM; hit rate 0.37% among 340,000;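 active = maximum activity change below -70%; inconclusive = maximum activity change between -70% and -50%; inactive = maximum activity change above -50%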
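U2OS cells transduced with wild-type KCNH2 virus are loaded with FluxOr dye for 45 min, and thallium flux is measured in kinetic reads before and after stimulation buffer. Rate constants are normalized to DMSO controls.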
TRPV1 potentiator: potentiators of human vanilloid receptor 1 (TRPV1) | hit rate 0.02% among 320,000 | potentiation, % at 8.33 µM | Q8NER1 | AID 540277 | TRPV1-expressing cells, Fluo-8 calcium influx, capsaicin EC20 potentiation; in the data active = potentiation above about 80%; inconclusive = between about 30% and that limit
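Fluo-8 calcium influx in TRPV1-expressing cells, kinetic read (ex 480/em 520 nm). Compound added and read 3 min for agonist activity, followed by capsaicin at EC20 final and 2 min further read for enhancement.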
ClpP mod: qHTS Assay for Activators of ClpP | purified B. subtilis ClpP, FRET peptide cleavage, 20 min | hit rate 1.9% among 340,000 | ATP-dependent Clp protease proteolytic subunit (Bacillus subtilis (strain 168)), P80244 | Potency, µM (highest dose often 57.5 µM); active = well fitted falling curve with a large enough effect; inconclusive = small, poorly fitted or top-dose-only effect; inactive = no such curve, though single readings can be large or run the other way; note: the source files actives as falling curves though it sought activators and does not explain the sign; nearly all actives have a fitted effect of over 65% in size
Target sequence (P80244 whole entry, looked up): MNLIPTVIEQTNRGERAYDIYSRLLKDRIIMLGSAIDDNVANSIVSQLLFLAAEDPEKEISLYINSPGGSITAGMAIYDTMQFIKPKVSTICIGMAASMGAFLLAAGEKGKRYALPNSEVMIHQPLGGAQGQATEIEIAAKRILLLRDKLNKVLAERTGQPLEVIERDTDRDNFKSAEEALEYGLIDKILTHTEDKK
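Purified B. subtilis ClpP, 10 microg/mL final in Tris/HCl pH8 with KCl, BSA, glycerol and Tween-20, cleaved an Abz/nitrotyrosine-quenched decapeptide. Fluorescence (ex 320, em 430) was read at 0 and 20 min at room temperature. Delta was normalized to 5.8 microM ADEP and DMSO/no-enzyme controls.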
KCNH2 3.1 inh: inhibitors of human KCNH2 3.1 potassium channel isoform; U2OS KCNH2 3.1, thallium flux FluxOr; hits give low values; activity change, % (tested at about 1.8 µM); hit rate 0.95% among 340,000; AID 720553;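 active = maximum activity change below -70%; inconclusive = maximum activity change from -70% to -50%; inactive = maximum activity change above -50%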;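 note: thallium influx rate constant from kinetic fluorescence after stimulation buffer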
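Normalized rate constant (relative to positive and negative DMSO controls) derived from a 2 min kinetic fluorescence read after stimulation; U2OS cells expressing the 3.1 isoform via virus at 1.77 x 10^8 /mL.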
Numbers stand for hits; - = inactive; ? = inconclusive; . = no result given.

SMILES	TRPV1 agonist	p53 reactivator	KCNH2 WT inh	TRPV1 potentiator	ClpP mod	KCNH2 3.1 inh
O=C1NC[C@@H](CCCCN2C[C@H](Cc3ccc(O)cc3)N(CCc3ccc(O)cc3)C(=O)C2=O)N(CCc2ccc(O)cc2)C1=O	.	.	.	.	-	.
CCc1ccc(CNC(=O)C2CCN(C(=O)c3ccc(-n4ccc5ccccc54)s3)CC2)cc1	.	.	.	.	35µM	.
CCOC(=O)c1sc(NC(=O)c2nc(SCC)ncc2Cl)c(C(=O)OCC)c1C	.	.	.	.	-	.
Fc1ccc(N2CCN(Cc3cccn3-c3nnc(N4CCN(C5CCCCC5)CC4)s3)CC2)cc1	.	.	.	.	-	.
CCOc1ccccc1N(CC(=O)Nc1cccnc1)S(C)(=O)=O	-	-	-	-	-	-86
COc1ccccc1C1(O)CCN(CC(=O)Nc2nc(-c3ccccc3)cs2)CC1	-	-	-	-	.	-86
CN(C)C(=O)c1ccc2c(c1)N(CC(=O)NCc1ccc(F)cc1)C(=O)C1CCCCN21 (configuration not stated)	.	.	.	.	-	.
COc1ccccc1CN1CCNC(=O)C1CC(=O)NCCC1=CCCCC1 (configuration not stated)	-	-	-	-	-	-
Cc1sc(N)nc1-c1ccccc1	-	-	-	-	-	-
Cc1cc2c(cc1S(=O)(=O)C(C)CC(=O)NC1CCC(C)CC1)OCC(=O)N2 (configuration not stated)	.	.	.	.	-	.
Cc1cc(F)c(F)c(C(=O)N2CCCCC2C)c1Cl (configuration not stated)	-	-	-	-	.	-
Cc1onc(-c2ccccc2)c1C(=O)Nc1ccncc1	-	-	-	-	-	-
C=CCn1c(SCCC(=O)O)nnc1-c1cccs1	-	-	-	-	28µM	-
COc1ccccc1CNS(=O)(=O)c1c(C)nc2sc(C)cn2c1=O	.	.	.	.	32µM	.
COc1ccc(Br)cc1CN(C)CC(=O)Nc1cc(Cl)ccc1Cl	-	-	-	-	-	-
NS(=O)(=O)c1ccc(NC(=S)NC(=O)c2ccco2)cc1	-	-	-	-	10µM	-
COc1cccc(CNC(=O)c2ccc(CS(=O)Cc3ccccc3Cl)o2)c1 (configuration not stated)	.	.	-	.	-	-81
O=C(O)CCc1nn2c3ccccc3nc2n(CCN2CCCCC2)c1=O	-	-	-	-	17.8µM	-
Cc1ccc(S(=O)(=O)NCCC2=CCCCC2)cc1	-	-	-	-	-	-
CC1(C)Cc2cccc(OCC(=O)OCC(=O)Nc3ccccc3)c2O1	-	-	-	-	-	-
CC(C)OC(=O)CSc1nc(N)c(C#N)c(-c2ccco2)c1C#N	?	-	-	-	20µM	-
COc1ccccc1NCCC(=O)OCC(=O)Nc1ccccc1Cl	.	-	-106	.	-	-210
CCOC(=O)c1cc2c(=O)n3ccccc3nc2n(CCCOC)c1=NC(=O)C(C)(C)C	-	-	-	-	28µM	-
COc1ccc(Cc2nnc(NCCO)[nH]c2=O)cc1	-	-	-	-	-	-
O=C(C1CCN(CCCc2ccccc2)CC1)N(CCc1ccccc1)Cc1ccccc1	-	-	-89	-	-	-110
SMILES	TRPV1 agonist	p53 reactivator	KCNH2 WT inh	TRPV1 potentiator	ClpP mod	KCNH2 3.1 inh
O=C(N/N=C/C(Cl)=C\c1ccccc1)c1cnccn1	-	12.6µM	-	-	-	-
O=C(NCc1ccccc1Cl)c1ccc2c(c1)N(Cc1ccccc1)C(=O)CS2	.	.	.	.	-	.
COc1ccc2oc(=O)c(-c3nc(-c4cc(OC)c(OC)c(OC)c4)no3)cc2c1	.	.	.	.	-	.
COC(=O)c1cc(S(=O)(=O)N(C)C2CCCCC2)c[nH]1	-	-	-	-	-	-120
Cc1cccc(-n2ncc3c(N4CCCc5ccccc54)ncnc32)c1	-	?	-	-	31.6µM	-
N#Cc1ccc(C2CC(OCCF)=CC(=O)O2)cc1 (configuration not stated)	.	.	.	.	-	.
Cc1cccc2c1-c1sc(C(=O)N3CCCCC3)cc1CO2	88.0	.	-	-	-	-
Cc1ccc(S(=O)(=O)c2nnn3c2nc(NCc2ccc(F)cc2)c2sccc23)cc1	.	.	.	.	-	.
COc1ccccc1OCCn1c(CCNC(=O)C2CCCCC2)nc2ccccc21	.	.	.	.	-	.
CCn1c(N)[n+](CC(=O)Nc2ccc(SC(F)F)cc2)c2ccccc21	-	-	-	-	.	-92
COc1ccc(CCNC(=O)c2cccc(Nc3nc4ccccc4nc3-n3nc(C)cc3C)c2)cc1OC	.	.	.	.	-	.
COC(=O)c1cccc(S(=O)(=O)N(Cc2ccco2)Cc2cc3ccc(OC)cc3[nH]c2=O)c1	-	-	-	-	?	-
CCOC(=O)c1c(C)[nH]c(C)c1S(=O)(=O)N1CCCC(C(=O)NCc2cccc(C)c2)C1 (configuration not stated)	.	.	.	.	-	.
CCOc1ccc(CNS(=O)(=O)c2ccc3c(c2)CCCN3C(C)=O)cc1OC	.	.	.	.	-	.
CCc1ccc2c(CN3CCN(S(=O)(=O)c4cccs4)CC3)cc(=O)oc2c1	-	-	-	-	32µM	-
CN(C)c1ccc(/C=C/c2c(F)cnc3ccccc23)cc1	.	.	.	.	-	.
CCOC(=O)N1CCc2c(sc(NC(=O)CN3CCN(C)CC3)c2C(=O)Nc2ccccc2)C1	?	-	?	-	.	-97
CC1CCN(C(=O)COC(=O)CNC(=O)c2ccccc2F)CC1	-	-	-	-	-	-
CC(C)Oc1ccc(CNC(=O)c2cc3cccc4c3n2CC(C)S4)cc1 (configuration not stated)	.	.	.	.	32µM	.
CS(=O)(=O)Nc1nc2n(n1)C(c1ccccc1)C=C(c1ccc(Br)cc1)N2 (configuration not stated)	-	-	-	-	8.9µM	-
O=C(CCCn1c(=S)[nH]c2ccsc2c1=O)NCc1ccco1	-	-	-	-	-	-
COc1ccccc1C(=O)NCCC(=O)NNC(=O)c1ccccc1O	-	-	-	-	25µM	-
COc1ccc(/C=N/NC(=O)c2ccc(Cl)c(S(N)(=O)=O)c2)cc1OCC(N)=O	-	-	-	-	.	-
N#C/C(=C/c1ccc(Cl)cc1)c1nc(-c2ccc(Br)cc2)cs1	.	.	.	.	-	.
CCOCCCn1c(=N)c(C(N)=S)cc2c(=O)n3cccc(C)c3nc21	-	-	-	-	28µM	-
Cn1c(=O)c2c(c3ccccc31)OC(=O)CC2c1cccc(Cl)c1 (configuration not stated)	.	.	.	.	11µM	.
